Compounds with a hit are over-represented: about 10% of the library has one in this group of screens.
G9a inh: G9a (human) methyltransferase inhibition. G9a H3K9 monomethylation, AlphaScreen, 2 h. Potency, µM (top dose mostly 102 µM), for the others: at the top dose activity, negative = inhibition, hits mostly inhibitors. 350,000 compounds, 8.8% hits. AID 504332; further: on the % scale 0 is the no-effect control and ±100 the full control effect; nearly all actives have a fitted effect of over 75% in size
Target sequence (Q96KQ7 913-1193 limits assumed): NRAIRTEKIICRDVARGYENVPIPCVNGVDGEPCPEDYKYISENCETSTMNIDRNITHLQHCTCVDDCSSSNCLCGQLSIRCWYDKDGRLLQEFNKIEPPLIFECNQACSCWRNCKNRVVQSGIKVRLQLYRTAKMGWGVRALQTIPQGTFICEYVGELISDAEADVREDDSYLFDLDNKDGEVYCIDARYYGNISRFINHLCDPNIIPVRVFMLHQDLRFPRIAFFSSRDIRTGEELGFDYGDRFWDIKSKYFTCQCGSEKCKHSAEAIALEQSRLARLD
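Chemiluminescent proximity detection of H3K9 monomethylation, read after 10 min bead incubation in the dark. Reaction: 20 nM G9a, 500 nM biotin-H3K9 peptide, 20 uM SAM cofactor, 2 h, room temperature, following 15 min enzyme-compound preincubation.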
BAZ2B block: inhibitors of human BAZ2B bromodomain; Potency, µM (doses to about 114 µM), for inactives: top-dose activity change, negative = inhibition, hits mostly inhibitors; 360,000 compounds, 4.4% hits; AlphaScreen BAZ2B-H3K14Ac peptide displacement; further: on the % scale 0 is the no-effect control and ±100 the full control effect; nearly all actives have a fitted effect of over 60% in size
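AlphaScreen displacement of biotin-H3(5-23)K14Ac peptide (50 nM final) from BAZ2B (50 nM final) in PBS pH 7.4, 0.01% Tween-20; complex preformed 30 min RT, then compounds (top 110 uM) 30 min RT, beads 20 min dark.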
HP1b chromo inh: inhibitors of HP1-beta chromodomain binding to methylated histone tails; P83916; AlphaScreen HP1-beta / biotin-H3K9me3 peptide binding; Potency, µM (top dose mostly 114 µM), inactives show at the top dose activity change, negative = inhibition, actives largely listed as inhibitors; 390,000 compounds, 0.56% hits; further: nearly all actives have a fitted effect of over 70% in size
Target sequence (P83916 whole entry, looked up): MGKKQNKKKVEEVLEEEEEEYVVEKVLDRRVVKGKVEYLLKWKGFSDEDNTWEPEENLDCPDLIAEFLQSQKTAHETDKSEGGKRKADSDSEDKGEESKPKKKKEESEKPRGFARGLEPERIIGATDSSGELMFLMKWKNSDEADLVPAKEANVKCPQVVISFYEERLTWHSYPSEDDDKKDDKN
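Compound inhibition of the preformed complex between 50 nM HP1-beta and 50 nM biotinylated H3K9me3 peptide was read by AlphaScreen. Buffer was PBS pH 7.4 with 0.01% Tween-20. Incubations ran 30 min at room temperature, with 10 ug/mL donor/acceptor beads.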
GLS inh: glutaminase GLS (human) inhibition; O94925; GLS enzymatic activity, qHTS titration; Potency, µM (doses to about 45.5 µM), without a hit: top-dose activity change, negative = inhibition, actives largely listed as inhibitors; 410,000 compounds, 0.21% hits; AID 624170; further: on the % scale 0 is the no-effect control and ±100 the full control effect
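Human kidney-isoform GLS in 45 mM KH2PO4 pH 8.2, 0.02% Tween-20, with compound, started with 1mM L-Glutamine (added stock). Glutamate oxidase/HRP/Amplex red coupled fluorescence read at start and after 30 min at RT.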
JMJD2A Tudor inh: blocks the human JMJD2A Tudor domain; Potency, µM (series often up to 114 µM), for the others: top-dose activity change, negative = inhibition, usual class: inhibitors; AID 504339; AlphaScreen JMJD2A-Tudor / H3K4me3 peptide binding; 390,000 compounds, 4.4% hits; O75164; further: on the % scale 0 is the no-effect control and ±100 the full control effect; nearly all actives have a fitted effect of over 50% in size
An asterisk follows results filed as active; ? = inconclusive; / = no result given; [ ] = remark or other dose. The call rests on the fitted dose curve; in most records, active means well fitted curve in the direction sought with a large enough effect; inconclusive means small, poorly fitted or top-dose-only effect, or another doubt; inactive means no such curve, though single readings can be large; an effect the other way counts as inactive or inconclusive. Potency means the concentration at half of the fitted maximal effect.

SMILES	G9a inh	BAZ2B block	HP1b chromo inh	GLS inh	JMJD2A Tudor inh
Cc1ccc(C)n1-c1sccc1C(=O)O	13µM*	18µM*	?	?	?
CC(C)NC(=O)C(=O)NNC(=O)CCc1ccccc1	?	-39%	20%	2%	14µM*
Cc1cccc(N(CC(=O)NCc2ccco2)C(=O)CNS(=O)(=O)c2ccc(F)cc2)c1	-13%	-6%	-22%	-16%	-8%
COc1cccc(CNC(=O)CCNC(=O)N2CC(=O)Nc3ccccc32)c1	/	/	/	0%	/
Cc1c(C)n(Cc2ccccc2)c2ccc(C(=O)N3CCN(c4ccccc4F)CC3)cc12	?	?	28%	-4%	?
COc1ccc(Cn2nnnc2C(c2ccccc2)N2CCN(c3ccccc3)CC2)cc1 (configuration not stated)	/	/	7%	/	?
COc1ccc(CC(=O)NNC(=O)c2ccccn2)cc1	25%	?	47%	10%	-7%
CC1CCCN(c2c([N+](=O)[O-])c(=O)oc3ccccc23)C1 (configuration not stated)	45µM*	8%	27%	0%	-8%
O=C(Nc1cccnc1)C1(F)C(F)(F)C(F)(F)C(F)(F)C(F)(F)C1(F)F	50µM*	-31%	14%	-7%	79µM*
O=c1c2c(-c3ccccc3)csc2ncn1/N=C/c1ccc(O)c([N+](=O)[O-])c1	?	-33%	15%	0%	-30%
Cc1ccc(S(=O)(=O)CC(=O)Nc2sc3c(c2C#N)CCCCC3)cc1	6%[59 µM]	-13%	-4%	2%	-18%
NC(=O)c1ccc(SCC(=O)OCC(=O)N2CCN(C(=O)c3ccco3)CC2)c([N+](=O)[O-])c1	56µM*	-9%	6%	-23%	-18%
O=C(O)c1cccc(N2C(=O)/C(=C/c3ccc(SCc4ccc(Cl)cc4)o3)SC2=S)c1	20µM*	32µM*	-16%	?	45µM*
COc1cc(/C=N/N2CCN(Cc3ccc(Cl)cc3)CC2)cc(Br)c1O	2%[0.501 µM]	50µM*	-21%	5%	45µM*
O=S(=O)(NNc1ncc(C(F)(F)F)cc1Cl)c1ccccc1	?	-8%	?	-17%	0.71µM*
CCC(C)[C@H]1CNC(=S)N1CCC12CC3CC(CC(C3)C1)C2 (some centres not stated)	-2%[12.7 µM]	1%	27%	0%	-26%
S=C(Nc1ccc(-c2nc3ccccc3[nH]2)cc1)Nc1cccnc1	45µM*	-27%	-36%	-9%	-34%
Cc1ccc(-n2nc(-c3ccco3)cc2C(=O)O)c(C)c1	18µM*	45µM*	-24%	156%	56µM*
CC(=NNC(=S)N1CCN(c2ccccn2)CC1)c1ccccn1	/	/	?	6%	56µM*
CC(=O)c1cccc(NC(=O)Cn2c(=O)c(CNc3ccc(C)cc3)cc3cc4c(cc32)OCCO4)c1	?	?	3%	10µM*	-32%
CCSc1nnc(-c2cc(Br)ccc2N)c(=O)[nH]1	-33%	-23%	37%	7%	-18%
CN(C)CCOC(=O)C12CC3CC(C1)CC(C(=O)OCCN(C)C)(C3)C2	56µM*	1%	23%	-6%	3%
FC(F)Oc1ccc(NC(=S)NCc2ccccc2)cc1	40%[59 µM]	0%	27%	13%	0%
CC1=NN(c2ccccc2)C(=O)/C1=C\c1ccc(Br)s1	8.9µM*	11µM*	?	?	10µM*
CCOc1ccc(C(=O)SC2=NCCS2)cc1	4%[12.7 µM]	-5%	19%	0%	-19%
SMILES	G9a inh	BAZ2B block	HP1b chromo inh	GLS inh	JMJD2A Tudor inh
CCN(Cc1ccccc1)c1ccccc1	/	/	73%	27%	14%
CCCC(=O)Nc1cc(C)c(NC(=O)c2ccccn2)cn1	7.9µM*	50µM*	37%	14%	?
Cc1cc(C(=O)O)c(C)n1-c1ccccc1	-1%	10%	6%	19%	-24%
COc1cccc(/C=N/n2c(CO)nc3ccccc32)c1OC	5%	11%	8%	0%	-2%
O=C1C=C(O)c2[nH]c(=O)ccc2C1=O	/	/	-10%	?	10µM*
COc1ccccc1N1C(=NC(=O)C2CCCCC2)SC2CS(=O)(=O)CC21 (configuration not stated)	/	-3%	30%	6%	-3%
CC(C)CNC(=O)COC(=O)c1c2c(nc3ccccc13)CCC2	?	56µM*	3%	8%	-30%
CCN(CC)Cc1ccccn1	/	19%	15%	23%	-20%
O=C(NCC1CCCO1)C1c2ccccc2Oc2ccccc21 (configuration not stated)	28%	-7%	31%	1%	-5%
Cc1ccc(/C=C/C(=O)NCCc2c[nH]c3ccccc23)o1	45µM*	/	?	7%	-32%
Cc1ccc(CCNC(=O)c2cccc(N3CCCC3=O)c2)cc1	/	-7%	27%	16%	-3%
COc1ccc(-c2c(-c3ccccc3OC)oc3ccccc23)cn1	5%[0.501 µM]	56%	134%	-10%	72%
CC1=NN(c2ccccc2)C(=O)/C1=C\c1cc(C)n(-c2ccccc2)c1C	3.5µM*	?	?	-4%	-27%
COc1ccc(S(=O)(=O)n2c([N+](=O)[O-])cnc2C)cc1OC	56µM*	79µM*	72%	-5%	?
CCNC(=O)C1(C)CCCN(Cc2ccc(-c3ccccn3)cc2)C1 (configuration not stated)	/	/	/	8%	/
c1cc2c3c(cccc3c1)NC1(CCC3(CC1)Nc1cccc4cccc(c14)N3)N2	25%[0.501 µM]	28µM*	?	18%	50µM*
CCOC(=O)c1cc(Cl)c2c(ccc3ccccc32)n1	/	/	/	-1%	/
O=C(Cn1nc(CNc2ccc(Br)cc2)[n+]2c1CCCCC2)c1ccc([N+](=O)[O-])cc1	71µM*	?	-18%	11%	-32%
CC(C)OCCCN(CC(O)c1ccccc1)CC(O)c1ccccc1 (configuration not stated)	7.9µM*	?	?	18%	5.6µM*
Cc1ccccc1Nc1sc(C(=O)Nc2cccc(Cl)c2)c(N)c1C(N)=O	79µM*	?	16%	5%	-18%
Cc1cc(C)c2[nH]c(=O)c(C(c3nnnn3CC3CCCO3)N3CCCC(C)C3)cc2c1 (configuration not stated)	18µM*	-6%	-4%	3%	-31%
O=C(NC(=S)N(Cc1ccccc1)c1ccccn1)C1CC1	14µM*	2%	13%	8%	-2%
COc1ccccc1NC(=O)C(C)OC(=O)C1CC(=O)N(c2ccc3c(c2)OCCO3)C1 (configuration not stated)	75%	2%	17%[57 µM]	28%	-18%
